# Source: PubChem
# Most compounds without a hit are left out; they make up all but 0.86% or so of the library.
# TLR9-MyD88 block: inhibitors of TLR9-MyD88 association in cells, primary screen, cell-based, CHO, BLA complementation, fluorescence. Toll-like receptor 9 (Homo sapiens) + Myeloid differentiation primary response protein …. CCF4 FRET ratio. inhibition, % at 4.98 µM. 340,000 tested, 0.21% active. AID 504734, 2011;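 active = inhibition above the mean over all tested compounds plus 3 SD, cut at about 21% in these data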
# TLR4-MyD88 BLA: inhibitors of TLR4-MyD88 association in cells, primary screen, cell-based, HeLa CL3-4, BLA complementation, FRET ratio | Toll-like receptor 4 (Homo sapiens) + Myeloid differentiation primary response protein … | HeLa CL3-4 TLR4/MyD88 BLA complementation | inhibition, % at 8.4 µM | 200,000 tested, 0.18% active | AID 861, 2007; in the data active = inhibition above about 25%
# NOD2 RIPK2 PPI: NOD2-RIPK2 binding disruptors in cells, primary screen, fluorescence, CHO cells, BLA complementation. CCF4 ratio. 360,000 tested, 0.38% active. inhibition, % at 4.98 µM; in the data active = inhibition above about 21%
# Target sequence (O43353 whole entry, looked up): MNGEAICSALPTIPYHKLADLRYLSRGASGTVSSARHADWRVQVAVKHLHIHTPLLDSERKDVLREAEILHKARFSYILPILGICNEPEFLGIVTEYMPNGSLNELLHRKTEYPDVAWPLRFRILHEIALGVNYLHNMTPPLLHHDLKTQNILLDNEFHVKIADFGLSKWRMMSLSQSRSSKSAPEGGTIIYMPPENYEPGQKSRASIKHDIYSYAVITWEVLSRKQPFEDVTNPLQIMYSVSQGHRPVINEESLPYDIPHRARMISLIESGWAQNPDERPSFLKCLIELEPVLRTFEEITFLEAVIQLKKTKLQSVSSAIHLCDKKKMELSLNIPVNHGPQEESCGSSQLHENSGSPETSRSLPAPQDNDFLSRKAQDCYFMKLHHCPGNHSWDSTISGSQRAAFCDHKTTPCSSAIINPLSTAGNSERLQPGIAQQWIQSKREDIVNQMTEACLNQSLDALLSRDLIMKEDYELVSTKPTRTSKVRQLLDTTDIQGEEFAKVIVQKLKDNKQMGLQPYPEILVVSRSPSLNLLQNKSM
# IDE inh: human IDE inhibitors in live cells, primary screen, fluorescence polarization, HEK cells, FAbetaB substrate; FAbetaB cleavage; 320,000 tested, 0.41% active; AID 434962, 2010; inhibition, % at 5.59 µM;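 active = percent inhibition above the average of all tested compounds plus 3 SD, set per screening campaign, cut at about 16% in these data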;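 also: IDE supplied by intact live HEK cells; FP after avidin binding of uncleaved biotin substrate so inhibition keeps polarization high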
# IDE cell activ: human IDE activators in live cells, primary screen, fluorescence polarization, HEK cells, FAbeta-B substrate; FAbeta-B cleavage; 0% vehicle, 100% cell-free pure enzyme wells; activation, % at 5.96 µM; 340,000 tested, 0.073% active; AID 493087, 2011;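 active = activation above the mean of all tested compounds plus 3 SD, set per screening campaign, cut at about 17% in these data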
# IDE inh confirm: human IDE inhibitors in live cells, confirmation, fluorescence polarization, HEK cells, FAbetaB substrate | shares compounds with IDE inh | FAbetaB cleavage | inhibition, % at 5.59 µM | 1,200 tested, 51% active | AID 435028, 2010;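 active = mean inhibition across triplicate wells above the cutoff set by the earlier primary insulin-degrading enzyme screen, cut at about 16% in these data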
# HEK cytotox: cytotoxicity in HEK cells, cytotoxicity control for IDE inhibitor project, cell-based, luminescence. 1,200 tested, 28% active. shares compounds with IDE inh. AID 449730, 2010. HEK293 cytotoxicity, ATP luminescence. inhibition, % at 5.59 µM; in the data active = inhibition above about 22%
# IDE FP artifact: fluorescent or optically active artefacts, dose response, artefact control for IDE inhibitor project, biochemical, fluorescence polarization; 30 tested, under 10 active; IC50, µM; FP counterscreen for fluorescent artifacts, IDE probe project; shares compounds with IDE inh; call rule not given here
# Numbers stand for hits; – = inactive; · = not tested or not shown.
SMILES,TLR9-MyD88 block,TLR4-MyD88 BLA,NOD2 RIPK2 PPI,IDE inh,IDE cell activ,IDE inh confirm,HEK cytotox,others
COc1ccc(CCn2ccc(O)c(Cc3c(F)cccc3Cl)c2=O)cc1OC,–,–,–,–,–,·,·,
CC1SCC(=O)N(CC(=O)NC2CCCCC2)C1=O (stereo not drawn),–,–,–,–,–,·,·,
CC1=CC(=O)c2ccccc2C1=O,–,–,–,–,–,·,·,
Cc1cccc(C)c1NC(=O)C(c1ccc(-c2ccccc2)cc1)n1c(=O)c(-c2ccco2)nc2ccccc21 (stereo not drawn),·,·,–,·,·,·,·,
Cc1cccc(C=Nc2ccc3c4c(cccc24)CC3)c1O,–,–,–,33.0,–,–,–,
Cn1c(/C=N/NC(=O)c2ccccc2Br)nc2ccccc21,–,–,–,19.9,–,–,–,
COc1cccc(/C=C2\Oc3ccc(O)cc3C2=O)c1O,–,·,–,–,–,·,·,
C=CCC1=C/C(=C\c2c(N)n3nc(CC(=O)N4CCCC4)sc3nc2=O)C=C(OC)C1=O,–,·,–,26,–,26,–,
N#C/C(=C\c1cn(Cc2ccccc2)c2ccccc12)C(=O)NCc1ccco1,–,–,–,–,–,·,·,
Cc1cc(C)nc(Oc2ccc([N+](=O)[O-])cc2)n1,–,–,–,–,–,·,·,
O=C(NCCN1CCOCC1)c1ccc(-c2ccccc2)cc1,–,–,–,19,–,–,–,
O=[N+]([O-])c1ccc(-c2cc(-c3ccc(Cl)cc3)n[nH]2)cc1,–,–,–,–,–,·,·,
Cc1cccc2[nH]c3c(N4CCC5(CC4)OCCO5)ncnc3c12,–,–,–,–,–,·,·,
CSc1ncccc1C(=O)OCC(=O)NC1CCCc2ccccc21 (stereo not drawn),–,·,–,19,–,–,–,
COc1cc2[nH]c(=S)nc(NCCCOC(C)C)c2cc1OC,–,–,–,–,–,·,·,
COc1cccc(NC(=O)N2CCN(c3cccc(C)c3C)CC2)c1,–,–,–,16.4,–,–,–,
CS(=O)(=O)Oc1ccc2c(c1)O/C(=C\c1cccc([N+](=O)[O-])c1)C2=O,–,·,–,·,–,·,·,
CCc1nnc(NC(=O)c2nc(S(=O)(=O)Cc3ccccc3)ncc2Cl)s1,–,·,–,–,–,·,·,
COc1ccc(/C=C/c2cccc[n+]2C)c(O)c1,–,·,–,–,–,·,·,
CS(=O)(=O)Oc1ccc2c(c1)O/C(=C\C=C\c1ccccc1)C2=O,–,·,–,33,–,18,–,
Cc1ccc(C)c(CN2C(=O)NC3(CCCCCC3)C2=O)c1,–,·,–,–,–,·,·,
COc1ccc(CN2CCC(CNS(=O)(=O)c3cccc(C(F)(F)F)c3)CC2)cc1,–,·,–,–,–,·,·,
OC(CN1CCN(c2ccc(C(F)(F)F)cn2)CC1)c1ccccc1 (stereo not drawn),–,·,–,19.7,–,–,–,
Cc1ccc(N(CC(=O)N/N=C/c2cccc(Br)c2)S(C)(=O)=O)cc1,–,–,–,27.2,–,17.0,–,
COc1ccc(C2CC(c3cccs3)=NN2c2ccc(C=O)cc2)cc1 (stereo not drawn),·,–,·,30.3,·,18.6,–,
SMILES,TLR9-MyD88 block,TLR4-MyD88 BLA,NOD2 RIPK2 PPI,IDE inh,IDE cell activ,IDE inh confirm,HEK cytotox,others
O=C(O)C1c2ccccc2C(=O)N(Cc2ccc(F)cc2)C1c1ccncc1 (stereo not drawn),·,·,–,16,·,–,–,
CN1CCC/C1=C/C=C1\SC(=S)NC1=O,–,–,–,76.3,–,68.5,–,
O=C(Cn1nc(-c2ccccc2)oc1=O)OCC(=O)c1ccc(F)c(F)c1,–,·,–,–,–,·,·,
CC(=O)c1ccc(N=C2SCCCN2C(=O)C2CCCC2)cc1,–,–,–,–,–,·,·,
COc1cccc(NC(=O)CSc2nnc(CN3CCOCC3)n2C)c1,–,–,–,–,–,·,·,
Cc1cc(C)c2c(=O)n(CC(=O)NCCCN3CCN(c4ccccc4F)CC3)sc2n1,·,–,·,39,·,–,115,
COc1ccc(NC(=O)CSc2nnc(CN3CCOCC3)n2C)cc1Cl,–,·,–,22,–,23,–,IDE FP artifact=–
CC(C)C1Cc2c(sc(NC(=S)NC(=O)c3ccccc3)c2C#N)CO1 (stereo not drawn),–,–,–,–,–,·,·,
COc1cc(C(C)=O)ccc1OCC(=O)Nc1cc(C)on1,–,·,–,–,–,·,·,
COc1cc(/C=N/NC(=O)c2ccc(-c3ccccc3)cc2)cc(OC)c1OC,–,–,–,21,–,–,–,
COc1cccc(C(=O)c2c[nH]c(C(=O)NCc3cccs3)c2)c1,–,–,–,–,–,·,·,
O=C(Nc1ccc(N2CCN(c3ncccc3C(F)(F)F)CC2)nc1)c1cccs1,–,·,–,–,–,·,·,
Cc1cccc(N=Cc2[nH]c3ccc(Br)c(Cl)c3c2O)c1,–,–,–,22,–,23,–,
CC(=O)Oc1ccc(/C=C2/Oc3ccccc3C2=O)cc1,–,·,–,28,–,66,–,
Cc1ccc2[nH]c3c(N4CCOCC4)ncnc3c2c1,–,–,–,29.5,–,–,–,
C=CCn1c(SCC(=O)N2CCN(C(=O)c3ccco3)CC2)nc2sc(CC)cc2c1=O,–,–,–,21,–,–,–,
Cc1ccc(F)cc1NC(=O)N1CCN(c2ccnc3cc(Cl)ccc23)CC1,–,·,–,–,–,·,·,
S=C(NCc1ccco1)N1CCN(c2nc(-c3ccc(Cl)cc3)cs2)CC1,–,–,–,21.8,–,–,–,
Cc1ccc(NC(=O)Nc2ccnc(-c3cccnc3)n2)cc1,–,–,–,18,–,–,44,
COC(=O)C1=C(C)N=c2s/c(=C/c3ccoc3)c(=O)n2C1c1ccccc1 (stereo not drawn),–,–,–,28,–,29,–,
CC(NC(=S)NNS(=O)(=O)c1cccc([N+](=O)[O-])c1)c1ccccc1 (stereo not drawn),–,·,–,–,–,·,·,
Cc1sc2ncnc(SCC(=O)N3CCN(C(=O)c4ccco4)CC3)c2c1C,–,–,–,34,–,–,–,
Nc1ccc(-c2c3ccc(=O)cc-3oc3cc(O)ccc23)c(C(=O)O)c1,–,·,–,49,–,28,–,
CN(C)C=Nc1nonc1-c1ccccc1,–,·,–,–,–,·,·,
C[n+]1cc(C(=O)N2CCCCC2)ccc1/C=C/c1c[nH]c2ccccc12,–,–,–,27.4,–,39.8,–,
